Legend:
Settings in all cases: concentration: 1 μM, replicates: in singlicate; n = 1
IKK-alpha = test system: T1, IKK-alpha
T1 construct: gene CHUK

IKK-beta = test system: T2, IKK-beta
T2 construct: gene IKBKB

IKK-epsilon = test system: T3, IKK-epsilon
T3 construct: gene IKBKE

INSRR = test system: INSRR
INSR = test system: INSR
IRAK1 = test system: IRAK1
IRAK3 = test system: IRAK3
IRAK4 = test system: IRAK4
ITK = test system: ITK
[1] = test system: JAK1(JH1domain-catalytic)
[2] = test system: JAK1(JH2domain-pseudokinase)
[3] = test system: JAK2(JH1domain-catalytic)
[4] = test system: JAK3(JH1domain-catalytic)
JNK1 = test system: T4, JNK1
T4 construct: gene MAPK8

JNK2 = test system: T5, JNK2
T5 construct: gene MAPK9

JNK3 = test system: T6, JNK3
T6 construct: gene MAPK10

KIT-autoinhibited = test system: KIT-autoinhibited
KIT = test system: KIT
LATS1 = test system: LATS1
LATS2 = test system: LATS2
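Also: KINOMEscan kinase panel screen.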

| SMILES | %Inh (IKK-alpha) | %Inh (IKK-beta) | %Inh (IKK-epsilon) | %Inh (INSRR) | %Inh (INSR) | %Inh (IRAK1) | %Inh (IRAK3) | %Inh (IRAK4) | %Inh (ITK) | %Inh [1] | %Inh [2] | %Inh [3] | %Inh [4] | %Inh (JNK1) | %Inh (JNK2) | %Inh (JNK3) | %Inh (KIT-autoinhibited) | %Inh (KIT) | %Inh (LATS1) | %Inh (LATS2) |
| --- | --- | --- | --- | --- | --- | --- | --- | --- | --- | --- | --- | --- | --- | --- | --- | --- | --- | --- | --- | --- |
| Cn1cc(-c2ccc3c(c2)CCN3C(=O)Cc2cc(F)cc(C(F)(F)F)c2)c2c(N)ncnc21 [GSK2635225] | 0% | 0% | 75% | 0% | 31% | 8% | 0% | 0% | 5% | 9% | 3% | 10% | 0% | 0% | 13% | 0% | 16% | 100% | 0% | 4% |
| O=C(O)C(F)(F)F.O=c1[nH]ccc2nc(N[C@@H]3CCNC3)nc(Nc3cc(Cl)cc(Cl)c3)c12 [GSK2188764] | 72% | 44% | 29% | 5% | 36% | 90.1% | 1% | 17% | 17% | 93.5% | 98% | 92.2% | 100% | 36% | 7% | 25% | 2% | 73% | 42% | 59% |
| CN(c1ccc(F)c(NC(=O)c2cccc(OC(C)(C)C#N)c2Cl)c1)c1ccc2nc(NC(=O)C3CC3)sc2n1 | 0% | 0% | 29% | 0% | 0% | 0% | 8% | 0% | 0% | 10% | 3% | 0% | 0% | 11% | 0% | 20% | 6% | 99.8% | 0% | 35% |
| Cc1cc(-c2ccnc(Nc3cccc(C#N)c3)n2)cc(C)c1O [GSK1440913] | 61% | 67% | 28% | 23% | 0% | 52% | 82% | 11% | 9% | 0% | 78% | 92.6% | 74% | 98.9% | 77% | 99% | 0% | 49% | 0% | 0% |
| Cc1ccc(NC(=O)c2ccnc(N3CCCCC3)c2)cc1-c1ccc(C(=O)NCC2CC2)cc1 [GW775610] | 0% | 0% | 0% | 0% | 0% | 0% | 0% | 0% | 51% | 52% | 0% | 90% | 95.2% | 42% | 43% | 28% | 8% | 87% | 0% | 0% |
| Cc1cccc(Nc2nc(N[C@H]3CCCC[C@H]3N)ncc2C(N)=O)c1.Cl [GSK986310] | 0% | 11% | 34% | 8% | 26% | 88% | 17% | 86% | 29% | 77% | 91.4% | 87% | 80% | 62% | 36% | 27% | 0% | 37% | 18% | 7% |
| Cl.Cl.NCC(NC(=O)c1cc(-c2cccnc2)c(-c2ccnc3[nH]ccc23)s1)c1ccccc1 (stereo not shown) [GSK1323434] | 14% | 54% | 21% | 0% | 0% | 76% | 1% | 8% | 10% | 15% | 0% | 31% | 79% | 44% | 61% | 41% | 0% | 19% | 0% | 11% |
| COc1cc(Nc2nccc(N3CCC(NS(=O)(=O)c4ccc(NC(C)=O)cc4)CC3)n2)cc(OC)c1OC [GSK1379825] | 24% | 14% | 11% | 0% | 0% | 74% | 85% | 44% | 17% | 20% | 83% | 96.3% | 8% | 44% | 37% | 31% | 0% | 90% | 0% | 0% |
| CN(c1ccc(NC(=O)Nc2cccc(Cl)c2)cc1)c1ccnc(N)n1.Cl [GW830707] | 0% | 0% | 8% | 3% | 0% | 0% | 31% | 0% | 0% | 0% | 0% | 27% | 0% | 0% | 0% | 0% | 45% | 100% | 18% | 0% |
| COc1cccc(NC(=O)NCCNc2ccnc(Nc3ccc(F)cc3)n2)c1 [GSK1379879] | 0% | 0% | 0% | 0% | 0% | 25% | 14% | 21% | 6% | 23% | 0% | 22% | 0% | 25% | 17% | 13% | 0% | 46% | 0% | 0% |
| NCCC(NC(=O)c1cc(Br)c(-c2ccnc3[nH]ccc23)s1)c1ccccc1.O=C(O)C(F)(F)F.O=C(O)C(F)(F)F (stereo not shown) [GSK1307810] | 52% | 57% | 17% | 0% | 0% | 96.8% | 9% | 0% | 7% | 79% | 0% | 97.1% | 98.7% | 30% | 15% | 16% | 0% | 73% | 83% | 93% |
| CCNc1nccc(-c2c(-c3ccc(F)cc3)ncn2C2CCN(C)CC2)n1 | 0% | 0% | 0% | 100% | 0% | 0% | 21% | 0% | 0% | 0% | 80% | 0% | 0% | 75% | 96.4% | 96.3% | 0% | 0% | 0% | 0% |
| COc1cccc2c(-c3ccncc3)c(-c3ccc(F)cc3)nn12 [GW468513] | 0% | 14% | 3% | 9% | 11% | 28% | 24% | 7% | 8% | 0% | 67% | 11% | 0% | 96% | 99.8% | 99.9% | 0% | 8% | 0% | 8% |
| Cc1nn2c(=O)cc(N3CCO[C@H](C)C3)nc2n1Cc1cccc(Cl)c1Cl [GSK2373693] | 36% | 81% | 0% | 0% | 4% | 78% | 0% | 25% | 15% | 9% | 0% | 22% | 0% | 16% | 9% | 7% | 0% | 51% | 0% | 0% |
| Fc1cc(Cl)ccc1Nc1ccnc2cc(-c3ccc(CN4CCSCC4)o3)ccc12 [GW560106] | 31% | 9% | 0% | 0% | 0% | 18% | 7% | 0% | 8% | 11% | 0% | 0% | 0% | 13% | 34% | 1% | 11% | 100% | 73% | 0% |
| CN(c1ccc(NC(=O)N2CCN(CCCN3CCOCC3)CC2)cc1)c1ccnc(Nc2ccc(CS(C)(=O)=O)cc2)n1.Cl [GW830899] | 0% | 0% | 0% | 0% | 0% | 0% | 50% | 0% | 0% | 0% | 44% | 65% | 14% | 46% | 0% | 0% | 0% | 98.8% | 0% | 0% |
| CN(C)CCNS(=O)(=O)c1ccc(-c2ccnc3[nH]ccc23)cc1 [GSK977620] | 85% | 98.8% | 2% | 0% | 0% | 55% | 45% | 17% | 54% | 12% | 0% | 82% | 56% | 29% | 17% | 15% | 0% | 9% | 29% | 93% |

— publication PMC5540273 (PLoS ONE, 2017)
